Results as given in PubChem BioAssay AID651919 (Sanford-Burnham Center for Chemical Genomics, 2012).

Biological target: C-X-C chemokine receptor type 6 (Homo sapiens) (UniProt O00574)
Assay: CXCR6 and CXCR5 receptor antagonist panel, profiling panel, selectivity assay for CXCR6 antagonist project, cell-based, CHO-K1 PathHunter beta-arrestin, luminescence, set 4 (AID 651919)
Settings: run 3, at 79 µM (top of the series)

Sequence of C-X-C chemokine receptor type 6 (Homo sapiens) (O00574 whole entry, looked up): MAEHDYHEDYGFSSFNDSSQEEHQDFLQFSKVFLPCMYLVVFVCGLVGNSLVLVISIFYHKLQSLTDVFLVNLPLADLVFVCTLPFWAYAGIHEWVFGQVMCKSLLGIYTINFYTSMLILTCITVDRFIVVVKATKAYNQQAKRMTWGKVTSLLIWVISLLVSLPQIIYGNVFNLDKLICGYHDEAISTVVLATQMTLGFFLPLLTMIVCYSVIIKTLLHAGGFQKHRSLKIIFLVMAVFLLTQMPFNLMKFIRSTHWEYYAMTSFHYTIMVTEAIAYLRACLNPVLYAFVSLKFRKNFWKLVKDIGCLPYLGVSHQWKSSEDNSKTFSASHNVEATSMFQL

Row | Structure (SMILES) | inhibition
1 | COc1cc(C(=O)NC2CC3CCCC(C2)N3CC(=O)Nc2ccccc2)cc(OC)c1OC (configuration not stated) | 92.7%
2 | COc1cc(C(=O)NC2CC3CCCC(C2)N3CC(=O)Nc2ccccc2Cl)cc(OC)c1OC (configuration not stated) | 99.1%
